This assay deals with Gonadotropin-releasing hormone receptor (Homo sapiens) (UniProt P30968). Briefly: Human gonadotropin-releasing hormone receptor (GnRHR) small molecule agonists, calcium flux assay in GnRHR-HEK293 cells (AID 1920063). Note: nearly all actives have a fitted effect of over 35% in size. Summed up: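 Intracellular calcium rise is the read-out: engineered human GnRHR HEK293 cells, dye-loaded, are exposed to DMSO-dissolved compounds and fluorescence at Ex/Em 480/540 is tracked for 3 min.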
Sequence of Gonadotropin-releasing hormone receptor (Homo sapiens) (P30968 whole entry, looked up): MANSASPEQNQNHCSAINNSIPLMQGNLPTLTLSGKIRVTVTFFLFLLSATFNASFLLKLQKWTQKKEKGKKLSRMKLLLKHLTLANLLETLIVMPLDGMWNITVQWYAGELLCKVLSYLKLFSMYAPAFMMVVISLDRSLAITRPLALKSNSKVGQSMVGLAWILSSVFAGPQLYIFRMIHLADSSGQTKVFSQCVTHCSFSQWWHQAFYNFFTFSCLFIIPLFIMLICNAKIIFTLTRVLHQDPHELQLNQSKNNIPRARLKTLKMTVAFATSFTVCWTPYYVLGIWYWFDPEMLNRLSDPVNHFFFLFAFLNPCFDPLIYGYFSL

Data on 28 molecules can be found in PubChem BioAssay (Tox21).

Calls of active or inactive are those of the source. A call without a number means that no potency is given here. Calls come from the whole dose curve.

In the case of `CCOC(=O)CC(O)(CC(=O)OCC)C(=O)OCC`, the Potency result was “inactive”. Turning to `O=C1Nc2ccc([N+](=O)[O-])cc2C1=O`, the Potency result is “inactive”.

With `CC(=O)O[Si](C)(OC(C)=O)OC(C)=O`, the Potency result was “inactive”. Regarding `CCOC(=O)CC(=O)C(=O)OCC`, the Potency entry was “inactive”.

`CC(C)CCCCCCN`: the Potency result is “inactive”. For the molecule `COC(C)CCO` (stereo not drawn), the Potency entry is “inactive”. `O=P(O)(O)OP(=O)(O)O`: the Potency result was “inactive”. In the case of `O=C(Oc1cccc2cccnc12)c1ccccc1` it was “inactive”; in that of `CN1CCN(C)CC1`, “inactive”.

As for `CCCC(=O)OC(C)(C)Cc1ccccc1`, the Potency result was “inactive”. On to `Nc1c(Cl)cc(Cl)cc1[N+](=O)[O-]`, for which the Potency entry was “inactive”. `CC(=O)OCC=C(C)C`: the Potency entry was “inactive”. Regarding `N#CCCCC(C#N)CCC#N` (stereo not drawn), the Potency entry was “inactive”. The entry for `CC1CN(c2ccccc2)NC1=O` (stereo not drawn) is “inactive”; for `CCCOCC(C)OCC(C)O` (stereo not drawn) it is “inactive”. In the case of `CC(C)Cc1ccc(CC(=O)O)cc1` it was “inactive”; in that of `C[C@]12C(=O)OC(=O)[C@H]1[C@H]1C=C[C@@H]2C1`, “inactive”; in that of `SCCc1cnccn1`, “inactive”. For `O=C(CN1CCNCC1)NC1CCCCC1`, the Potency entry was “inactive”. As for `CC1=CCC(C(C)C)C=C1` (stereo not drawn), the Potency entry was “inactive”. As to `C=CCOC(=O)CCC1CCCCC1`, the Potency result was “inactive”. For `C=C(C)C(=O)OC`, the Potency entry is “inactive”. Consider `C[C@@]12CCC[C@H]1[C@@H]1CC[C@H]3C[C@@H](O)CC[C@]3(C)[C@H]1CC2`, for which the Potency result is “inactive”.

In the case of `COc1ccnc2c1CCCCC2S(=O)c1nc2ccccc2[nH]1` (stereo not drawn), the Potency result was “inactive”. Take `Cc1ccc([N+](=O)[O-])cc1Cl`: the Potency result was “inactive”. In the case of `c1ccc2sc(SN3CCOCC3)nc2c1` it was “inactive”; in that of `C1CCOC1`, “inactive”; in that of `Cc1c[nH]c(=O)[nH]c1=O`, “inactive”.
